The values that follow come from the supplement of paper PMC10338343.

± gives the standard deviation.

Assay [1] relates to MILI (PIWIL2) piRISC loaded with L1MC piRNA (26 nt). The assay can be described thus: pre-steady-state target cleavage rate (min^-1); guide: L1MC piRNA 5'p-UAACUAAAUACUAUGCAAGCUGUAGG; higher = faster piRNA-guided slicing of the target. Conditions: auxiliary factor: 500 nM mouse GTSF1. The essentials: (§1)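 A burst-and-steady-state fit was used to obtain the pre-steady-state cleavage rate. The input data were sequencing reads of uncleaved targets, normalised to depth and to weakly complementary targets, from a […] transcribed, DNA-blocked target RNA library mixed with 1 nM active affinity-purified piRISC holding one synthetic guide, with or without 500 nM GTSF1 partner protein, in HEPES–potassium acetate buffer at 33 °C for 0–8 or 0–960 min. Three trials were pooled and k3 was capped at 0.0001 min^-1.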

For assay [2], the system named is EfPiwi piRISC loaded with L1MC piRNA (26 nt). Briefly: pre-steady-state target cleavage rate (min^-1); auxiliary factor: 500 nM Ephydatia muelleri Gtsf1; guide: L1MC piRNA 5'p-UAACUAAAUACUAUGCAAGCUGUAGG; MIWI and MILI are mouse PIWI proteins and EfPiwi is from a freshwater sponge; tags in brackets are library labels; higher = faster piRNA-guided slicing of the target. In a few lines:
as §1

On to UCCUGCUACAGCUUGCAUUGUAUUAAGUUA, for which the “pre-steady-state target cleavage rate” value in assay [1] was 0.215 ± 0.03; in assay [2], 0.00572 ± 0.0028.

For UCCUGCUACAGCUUCCAUAGUAUUUAGUAA, the “pre-steady-state target cleavage rate” value in assay [1] amounted to 0.0172 ± 0.0082; in assay [2], 0.00255 ± 0.0016.

Turning to UCCUGCUACAGCUUGCAUAGUAUUGAGUUA, the “pre-steady-state target cleavage rate” value turned out to be 0.114 ± 0.027 in assay [1] and 0.00424 ± 0.0019 in assay [2].

In the case of UCCUGGUACAGCUUGCAUAGUAUUUACAAA, the “pre-steady-state target cleavage rate” value in assay [1] turned out to be 0.0693 ± 0.017; in assay [2], 0.003 ± 0.002.

With UCCUGGAUGUGCUUGCAUAGUAAUUAGAUA, the results for the “pre-steady-state target cleavage rate” value in assay [1] and in assay [2] were 0.00915 ± 0.0044 and 0.00395 ± 0.0024, respectively.

For the sequence UCCUGGAAGUCCUUGCAUAGUAUUUAGAAA, the “pre-steady-state target cleavage rate” value in assay [1] stood at 0.151 ± 0.03; in assay [2], 0.00315 ± 0.0023.

For UCCUGGUACAGCUUGCAUAGUAUUAAGAAA, the “pre-steady-state target cleavage rate” value in assay [1] came to 0.0213 ± 0.0097; in assay [2] it was 0.00387 ± 0.0017.

As to UCCUGGAACAGGUUCCAUAGUAUUUAGUUA, the “pre-steady-state target cleavage rate” value in assay [1] was determined as 0.202 ± 0.066; in assay [2], 0.00255 ± 0.0024.

For the sequence UCCUGCUACAGCUUGCAUAGUAUUUACUAA, the “pre-steady-state target cleavage rate” value in assay [1] worked out at 0.112 ± 0.024; in assay [2] it was 0.0025 ± 0.0024.

In the case of UCCUGGAUGUGCUUGCAUAGUAUUGAGUUA, the “pre-steady-state target cleavage rate” value was 0.0612 ± 0.019 in assay [1] and 0.00273 ± 0.0022 in assay [2].

As for UCCUGGAACAGCUUGCAUAGUUAUUAGUAA, the results for the “pre-steady-state target cleavage rate” value in assay [1] and in assay [2] were 0.0204 ± 0.0084 and 0.00454 ± 0.0037, respectively.

For the sequence UCCUGGUACAGCUUGCAUAGAAUUAAGUUA, the entries for the “pre-steady-state target cleavage rate” value in assay [1] and in assay [2] were 0.0989 ± 0.03 and 0.00454 ± 0.0027, respectively.

As for UCCUGCUACAGCUUGCAUAGUUUUUACAAA, the “pre-steady-state target cleavage rate” value in assay [1] came out at 0.0689 ± 0.019; in assay [2] it was 0.00339 ± 0.0026.

Regarding UCCUCCUACAGCUUGCAUAGUAAAAACAAA, the “pre-steady-state target cleavage rate” value was 0.0836 ± 0.022 in assay [1] and 0.00389 ± 0.0036 in assay [2].

For UCCUCCUACUCGUUGCAUAGUAUUUAGAAA, the “pre-steady-state target cleavage rate” value in assay [1] amounted to 0.076 ± 0.019; in assay [2] it was 0.004 ± 0.0035.

For the sequence UCCUCCUACAGCUUGCAUAGAUUUAGUUA, the “pre-steady-state target cleavage rate” value in assay [1] was 0.00908 ± 0.0047; in assay [2], 0.00442 ± 0.0029.

For UCCUCCUACAGCUUGCAUUGUAUUUAGAUA, the “pre-steady-state target cleavage rate” value in assay [1] was found to be 0.119 ± 0.019; in assay [2] it was 0.00539 ± 0.0029.

On to UCCUGGAUGAGCUUGCAUAGUAUUUACAUA, for which the entries for the “pre-steady-state target cleavage rate” value in assay [1] and in assay [2] were 0.0149 ± 0.0065 and 0.00323 ± 0.0028, respectively.

For UCCUCCUACAGCUUCCAUAGUAUUUAGUAA, the “pre-steady-state target cleavage rate” value in assay [1] amounted to 0.0254 ± 0.011; in assay [2] it was 0.0037 ± 0.0018.

Regarding UCCUGGAACAGCUUGCAUAGUAUUUCGUUA, the results for the “pre-steady-state target cleavage rate” value in assay [1] and in assay [2] were 0.0829 ± 0.02 and 0.0025 ± 0.0013, respectively.

Consider UCCUCCUACAGCUUGCAUACUAUUUAGUAA, for which the “pre-steady-state target cleavage rate” value in assay [1] was determined as 0.0473 ± 0.012; in assay [2] it was 0.00454 ± 0.0033.

As for UCCUGGUACAGCUUGCAAAGUAUUUUGUUA, the “pre-steady-state target cleavage rate” value in assay [1] was found to be 0.0563 ± 0.014; in assay [2], 0.00296 ± 0.0029.

As for UCCUGGUACAGCUUGCAUACUAUUUAGUAA, the “pre-steady-state target cleavage rate” value in assay [1] was determined as 0.0573 ± 0.023; in assay [2], 0.00327 ± 0.0023.

For UCCUCCUACAGCUUGCUUAGUAUUUUCAAA, the “pre-steady-state target cleavage rate” value in assay [1] is 0.0605 ± 0.014; in assay [2] it was 0.00322 ± 0.003.

For the sequence UCCUGGAACAGCUUGCAUAGUAUAUAGUAA, the entries for the “pre-steady-state target cleavage rate” value in assay [1] and in assay [2] were 0.124 ± 0.022 and 0.00251 ± 0.0017, respectively.

For UCCUCCAACAGCUUCCAUAGUAUUUAGUUA, the “pre-steady-state target cleavage rate” value in assay [1] is 0.0545 ± 0.017; in assay [2] it was 0.00439 ± 0.0021.

For the sequence UCCUCCUACAGCUUGCAUAGAAUUUAGAUA, the “pre-steady-state target cleavage rate” value worked out at 0.0558 ± 0.014 in assay [1] and 0.00317 ± 0.0015 in assay [2].

For UCCUCCUACAGCUUCGAUAGUAUUUAGUAA, the “pre-steady-state target cleavage rate” value is 0.217 ± 0.02 in assay [1] and 0.00413 ± 0.0021 in assay [2].

For UCCUGGUACAGCUUGCUUAGUAUUUAGAUA, the results for the “pre-steady-state target cleavage rate” value in assay [1] and in assay [2] were 0.122 ± 0.024 and 0.00305 ± 0.0025, respectively.

Regarding UCCUGCUACAGCAUGCAUAGUAUUUACUUA, the “pre-steady-state target cleavage rate” value in assay [1] amounted to 0.261 ± 0.041; in assay [2] it was 0.0037 ± 0.0024.

UCCUGCUACUCCUUGCAUAGUAUUUAGAAA: the “pre-steady-state target cleavage rate” value in assay [1] worked out at 0.0806 ± 0.019; in assay [2], 0.00264 ± 0.002.

Regarding UCCUGGAACAGCUUGCAUAGUAUUCUAGUUA, the “pre-steady-state target cleavage rate” value in assay [1] was determined as 0.145 ± 0.032; in assay [2], 0.00277 ± 0.0018.

For UCCUCCUUGAGCUUGCAUAGUAUUUUCAAA, the “pre-steady-state target cleavage rate” value was determined as 0.0637 ± 0.016 in assay [1] and 0.00265 ± 0.0021 in assay [2].

As to UCCUGCUACACCUUGCAUAGUAUUUUGUUA, the “pre-steady-state target cleavage rate” value is 0.1 ± 0.032 in assay [1] and 0.00317 ± 0.0023 in assay [2].

As for UCCUGCUACAGCUUGCAUACGUAUUUAGUUA, the “pre-steady-state target cleavage rate” value came out at 0.00697 ± 0.0042 in assay [1] and 0.00225 ± 0.0022 in assay [2].

For the sequence UCCUGGAACAGCUUGCUUAGUAUUUAGAUA, the “pre-steady-state target cleavage rate” value turned out to be 0.176 ± 0.017 in assay [1] and 0.00448 ± 0.0027 in assay [2].

As to UCCUGCUACAGCUUGCAUAGUAUUUAGAUA, the entries for the “pre-steady-state target cleavage rate” value in assay [1] and in assay [2] were 0.15 ± 0.029 and 0.00539 ± 0.0023, respectively.

As to UCCUGGAACAGCUUGCAUAGUAUAAAGUUA, the “pre-steady-state target cleavage rate” value in assay [1] was determined as 0.196 ± 0.029; in assay [2], 0.00389 ± 0.0023.

With UCCUGCUACAGCUUGCAUUGUAUUUAGAUA, the “pre-steady-state target cleavage rate” value in assay [1] amounted to 0.106 ± 0.017; in assay [2], 0.00283 ± 0.0018.

UCCUGCUACACCUUGCAUAGUAUUUAGAUA: the results for the “pre-steady-state target cleavage rate” value in assay [1] and in assay [2] were 0.112 ± 0.032 and 0.00254 ± 0.0016, respectively.

On to UCCUCCUACAGCUUGCUUAGUAUUUAGAAA, for which the “pre-steady-state target cleavage rate” value was 0.091 ± 0.018 in assay [1] and 0.00569 ± 0.0027 in assay [2].

For UCCUCCUACACCUUGCAUAGUAUUUAGAAA, the results for the “pre-steady-state target cleavage rate” value in assay [1] and in assay [2] were 0.226 ± 0.05 and 0.00377 ± 0.0021, respectively.

Regarding UCCUGGUACAGCUUGCAUACUAUUAAGUUA, the entries for the “pre-steady-state target cleavage rate” value in assay [1] and in assay [2] were 0.0468 ± 0.016 and 0.00282 ± 0.0022, respectively.

For the sequence UCCUGGUACAGCUUGCUUAGUAUUUAGAAA, the “pre-steady-state target cleavage rate” value in assay [1] turned out to be 0.0808 ± 0.021; in assay [2] it was 0.00224 ± 0.002.

Take UCCUGGAACAGCUUCCAUAGUAUUUAGUUA: the entries for the “pre-steady-state target cleavage rate” value in assay [1] and in assay [2] were 0.0612 ± 0.017 and 0.00225 ± 0.0021, respectively.

As for UCCUGGAUGAGCUUGCAUUGUAUUUAGAAA, the figures for the “pre-steady-state target cleavage rate” value in assay [1] and in assay [2] were 0.0178 ± 0.0069 and 0.00384 ± 0.0021, respectively.

Regarding UCCUGGAACAGCUUGCAUAGUAUUGAGUUA, the “pre-steady-state target cleavage rate” value in assay [1] was 0.172 ± 0.029; in assay [2], 0.00624 ± 0.0022.

In the case of UCCUCCUAGAGCUUGCAUAGUAUUAAGUUA, the “pre-steady-state target cleavage rate” value in assay [1] was found to be 0.279 ± 0.035; in assay [2], 0.00604 ± 0.0026.

For the sequence UCCUCCUACAGCUUGCAUAGAAUUAAGUUA, the “pre-steady-state target cleavage rate” value in assay [1] was 0.127 ± 0.03; in assay [2] it was 0.00382 ± 0.0025.

UCCUGCUACAGCUUGCUUAGUAUUUUGUUA: the results for the “pre-steady-state target cleavage rate” value in assay [1] and in assay [2] were 0.156 ± 0.027 and 0.0127 ± 0.004, respectively.

For the sequence UCCUGCUACAGCUUGCAUAGUAUAAAGAAA, the “pre-steady-state target cleavage rate” value in assay [1] amounted to 0.0621 ± 0.021; in assay [2], 0.00337 ± 0.0023.

With UCCUGGUACAGCUUGCAUACUAUUUAGAAA, the “pre-steady-state target cleavage rate” value in assay [1] was determined as 0.0227 ± 0.011; in assay [2], 0.00236 ± 0.0018.

UCCUGGAUCUCCUUGCAUAGUAUUUAGAAA: the “pre-steady-state target cleavage rate” value in assay [1] worked out at 0.192 ± 0.031; in assay [2], 0.00628 ± 0.0051.

As for UCCUGGAACAGCUUGCAAAGUAUUUAGAAA, the “pre-steady-state target cleavage rate” value in assay [1] is 0.166 ± 0.038; in assay [2], 0.00418 ± 0.002.

Take UCCUGGAUGUGCUUGCAUAGUAUUUAGUCUA: the “pre-steady-state target cleavage rate” value in assay [1] was 0.0182 ± 0.006; in assay [2], 0.00336 ± 0.0024.
